# The supplement of paper PMC10849652
# Targets with a hit are over-represented here; the source holds about 8,800 in all. About 0.5% of all pairs of compound and target were hits. A number with no mark means an inactive call.
# What was measured:
# Assay in all cases: log2 fold change, soluble protein after heating vs DMSO (PISA); higher = thermal stabilisation; K562 lysate, 10 uM; active = over 0.2 and 3.5 SD of the protein, either way, in both replicates (recomputed)
# erlotinib = compound: C#Cc1cccc(Nc2ncnc3cc(OCCOC)c(OCCOC)cc23)c1 [erlotinib]
# How it was run: (§1)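 Dounce homogenisation of K562 pellets in PBS pH 7.4 with 1 mM MgCl2 produced a crude extract, used at 1 mg/mL protein. Exposure to 10 μM compound lasted 30 min, and aliquots were then heated for 3 min across 48°C-58°C, pooled and brought to 0.5% NP-40 at 4°C. The supernatant after 21,000xg for 90 min was quantified by TMTpro 16plex LC-MS/MS with channel sums equalised. Duplicate values are given as log-two fold change in thermal stability relative to solvent controls.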
# [1] = compound: C/C(=N\NC(=O)C1=CC(=CC=C1)S(=O)(=O)N2CCOCC2)/C3=C(C=CC(=C3)Cl)O
# How it was run: as §1
# [2] = compound: C1=CC(=CC=C1C2=NC3=C(N2)C=C(C=C3)C(=O)N)OC4=CC=C(C=C4)Cl
# How it was run: as §1
# [3] = compound: C1=CC2=C(C=CC(=C2)/C=C\3/C(=O)NC(=NCC4=CC=CS4)S3)N=C1
# How it was run: as §1
# [4] = compound: C1=CC=C(C=C1)C2=NC(=C(N2)C3=CC=NC=C3)C4=CC(=C(C=C4)Cl)O
# How it was run: as §1
# [5] = compound: C1=CC=C2C(=C1)C3=NNC4=CC=CC(=C43)C2=O
# How it was run: as §1
# [6] = compound: C1CCN(C1)C(=O)NC2=CC=CC(=C2)NC3=NC=C(C(=N3)NCCC4=CN=CN4)Br
# How it was run: as §1
# [7] = compound: C1CN(CCC1(CC2=CC=C(C=C2)Cl)N)C3=NC=NC4=C3C=CN4
# How it was run: as §1
# IRAK-1-4 Inhibitor I = compound: C1COCCN1CCN2C3=CC=CC=C3N=C2NC(=O)C4=CC(=CC=C4)[N+](=O)[O-] [IRAK-1-4 Inhibitor I]
# How it was run: as §1
# [8] = compound: C1=CC2=NC=CN=C2C=C1/C=C/3\C(=O)NC(=O)S3
# How it was run: as §1
# Sequence of UniProt Q16527 (Q16527 whole entry, looked up): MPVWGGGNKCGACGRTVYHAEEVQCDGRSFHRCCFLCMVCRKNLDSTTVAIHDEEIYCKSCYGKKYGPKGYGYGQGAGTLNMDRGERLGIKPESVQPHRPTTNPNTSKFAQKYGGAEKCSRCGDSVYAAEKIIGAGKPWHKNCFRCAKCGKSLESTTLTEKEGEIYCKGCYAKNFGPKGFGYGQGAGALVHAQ
# Sequence of UniProt Q9H8M5 (Q9H8M5 whole entry, looked up): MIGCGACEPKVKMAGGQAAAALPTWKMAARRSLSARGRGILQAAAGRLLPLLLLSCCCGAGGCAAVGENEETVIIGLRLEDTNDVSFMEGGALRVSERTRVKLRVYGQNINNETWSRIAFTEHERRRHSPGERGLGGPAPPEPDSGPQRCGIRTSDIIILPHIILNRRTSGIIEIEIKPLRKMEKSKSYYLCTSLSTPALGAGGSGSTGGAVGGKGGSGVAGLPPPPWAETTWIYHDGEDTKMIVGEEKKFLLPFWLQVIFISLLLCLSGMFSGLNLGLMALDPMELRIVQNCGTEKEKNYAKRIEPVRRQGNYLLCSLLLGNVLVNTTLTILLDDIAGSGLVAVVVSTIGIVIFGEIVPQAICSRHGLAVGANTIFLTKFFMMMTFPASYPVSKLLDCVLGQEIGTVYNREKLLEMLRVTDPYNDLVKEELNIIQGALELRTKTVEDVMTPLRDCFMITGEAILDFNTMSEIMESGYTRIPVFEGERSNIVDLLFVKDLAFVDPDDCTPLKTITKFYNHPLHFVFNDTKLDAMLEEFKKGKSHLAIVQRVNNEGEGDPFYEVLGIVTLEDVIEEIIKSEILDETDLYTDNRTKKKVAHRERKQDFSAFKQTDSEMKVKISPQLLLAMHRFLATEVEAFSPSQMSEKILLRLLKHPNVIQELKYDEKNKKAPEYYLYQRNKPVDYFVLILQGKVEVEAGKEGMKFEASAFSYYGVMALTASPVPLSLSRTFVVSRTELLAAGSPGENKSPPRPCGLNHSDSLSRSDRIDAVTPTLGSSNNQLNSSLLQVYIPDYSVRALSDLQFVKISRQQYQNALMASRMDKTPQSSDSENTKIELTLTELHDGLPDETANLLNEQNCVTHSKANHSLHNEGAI
# Sequence of UniProt P30622 (P30622 whole entry, looked up): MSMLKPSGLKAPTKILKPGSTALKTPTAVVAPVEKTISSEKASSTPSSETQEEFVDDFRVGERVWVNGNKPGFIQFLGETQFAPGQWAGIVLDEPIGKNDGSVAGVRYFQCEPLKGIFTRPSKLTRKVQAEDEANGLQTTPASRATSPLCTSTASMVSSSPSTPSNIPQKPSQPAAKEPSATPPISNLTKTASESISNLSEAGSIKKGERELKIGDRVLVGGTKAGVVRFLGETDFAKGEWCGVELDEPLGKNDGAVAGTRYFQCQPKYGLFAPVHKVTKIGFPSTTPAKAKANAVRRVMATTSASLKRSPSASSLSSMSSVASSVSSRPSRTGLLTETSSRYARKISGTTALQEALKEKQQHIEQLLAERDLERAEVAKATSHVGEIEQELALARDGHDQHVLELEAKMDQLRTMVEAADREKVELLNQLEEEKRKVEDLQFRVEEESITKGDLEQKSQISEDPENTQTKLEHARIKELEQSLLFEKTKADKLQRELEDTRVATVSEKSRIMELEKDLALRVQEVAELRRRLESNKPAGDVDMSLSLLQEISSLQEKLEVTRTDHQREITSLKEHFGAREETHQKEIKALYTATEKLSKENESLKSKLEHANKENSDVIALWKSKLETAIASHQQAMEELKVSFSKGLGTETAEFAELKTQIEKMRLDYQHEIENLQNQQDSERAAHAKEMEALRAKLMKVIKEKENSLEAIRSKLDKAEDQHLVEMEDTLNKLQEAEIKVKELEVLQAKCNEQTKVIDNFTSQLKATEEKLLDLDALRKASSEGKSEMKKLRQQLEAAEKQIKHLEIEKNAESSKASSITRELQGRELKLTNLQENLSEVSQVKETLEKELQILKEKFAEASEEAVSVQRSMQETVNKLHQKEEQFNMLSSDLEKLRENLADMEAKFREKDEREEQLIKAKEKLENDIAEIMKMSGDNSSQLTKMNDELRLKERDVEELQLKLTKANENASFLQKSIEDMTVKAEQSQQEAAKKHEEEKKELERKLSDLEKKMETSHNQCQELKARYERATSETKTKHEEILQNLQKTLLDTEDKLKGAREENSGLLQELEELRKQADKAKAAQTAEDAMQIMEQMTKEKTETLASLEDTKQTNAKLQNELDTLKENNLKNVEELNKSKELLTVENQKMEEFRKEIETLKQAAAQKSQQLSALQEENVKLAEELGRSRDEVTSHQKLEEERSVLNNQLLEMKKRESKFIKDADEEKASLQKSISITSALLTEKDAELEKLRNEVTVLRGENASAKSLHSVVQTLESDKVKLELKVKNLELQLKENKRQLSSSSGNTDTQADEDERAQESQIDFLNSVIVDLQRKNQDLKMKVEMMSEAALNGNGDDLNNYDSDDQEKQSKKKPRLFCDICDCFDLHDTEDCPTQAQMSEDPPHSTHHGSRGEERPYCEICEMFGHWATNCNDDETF
# Sequence of UniProt Q9Y2V7 (Q9Y2V7 whole entry, looked up): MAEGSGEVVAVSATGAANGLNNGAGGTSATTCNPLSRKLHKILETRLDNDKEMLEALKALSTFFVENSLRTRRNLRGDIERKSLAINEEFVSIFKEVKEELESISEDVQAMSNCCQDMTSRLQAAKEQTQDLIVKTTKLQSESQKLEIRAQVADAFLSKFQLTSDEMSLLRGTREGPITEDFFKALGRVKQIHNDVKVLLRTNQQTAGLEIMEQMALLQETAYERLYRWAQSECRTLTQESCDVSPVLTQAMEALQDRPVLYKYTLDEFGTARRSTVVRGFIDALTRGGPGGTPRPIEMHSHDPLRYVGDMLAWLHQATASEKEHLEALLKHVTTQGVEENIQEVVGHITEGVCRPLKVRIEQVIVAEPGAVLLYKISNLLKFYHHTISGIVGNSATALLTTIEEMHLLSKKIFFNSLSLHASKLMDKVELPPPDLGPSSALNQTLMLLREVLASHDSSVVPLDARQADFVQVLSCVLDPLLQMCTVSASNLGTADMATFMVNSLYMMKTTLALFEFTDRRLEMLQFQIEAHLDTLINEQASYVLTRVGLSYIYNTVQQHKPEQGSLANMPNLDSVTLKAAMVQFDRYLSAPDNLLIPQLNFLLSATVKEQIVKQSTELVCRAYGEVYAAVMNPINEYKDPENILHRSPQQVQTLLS
# Sequence of UniProt Q5D0E6 (Q5D0E6 whole entry, looked up): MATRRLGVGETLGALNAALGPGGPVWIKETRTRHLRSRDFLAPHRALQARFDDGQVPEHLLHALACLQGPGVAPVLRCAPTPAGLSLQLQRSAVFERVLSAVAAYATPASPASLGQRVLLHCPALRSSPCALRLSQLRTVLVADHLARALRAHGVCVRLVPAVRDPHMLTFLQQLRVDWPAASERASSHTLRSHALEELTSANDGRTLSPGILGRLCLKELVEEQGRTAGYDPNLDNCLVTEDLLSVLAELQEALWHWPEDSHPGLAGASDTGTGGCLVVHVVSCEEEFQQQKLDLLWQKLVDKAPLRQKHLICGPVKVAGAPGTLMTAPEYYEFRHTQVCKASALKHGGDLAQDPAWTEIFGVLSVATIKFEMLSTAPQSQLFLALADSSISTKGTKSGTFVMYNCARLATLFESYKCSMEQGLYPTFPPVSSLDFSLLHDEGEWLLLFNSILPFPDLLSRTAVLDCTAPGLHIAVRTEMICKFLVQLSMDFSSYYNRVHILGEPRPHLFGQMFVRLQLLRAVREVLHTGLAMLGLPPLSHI
# Sequence of UniProt O15247 (O15247 whole entry, looked up): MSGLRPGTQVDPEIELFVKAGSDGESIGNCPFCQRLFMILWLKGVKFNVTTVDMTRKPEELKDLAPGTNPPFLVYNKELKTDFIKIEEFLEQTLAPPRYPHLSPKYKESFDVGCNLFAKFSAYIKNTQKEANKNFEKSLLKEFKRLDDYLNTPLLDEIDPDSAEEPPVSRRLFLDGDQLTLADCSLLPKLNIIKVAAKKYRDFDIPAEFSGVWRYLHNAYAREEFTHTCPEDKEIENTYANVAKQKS
# Sequence of UniProt Q8WXC6 (Q8WXC6 whole entry, looked up): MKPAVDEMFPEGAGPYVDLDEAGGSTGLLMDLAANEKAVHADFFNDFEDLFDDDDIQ
# Sequence of UniProt Q9UJA2 (Q9UJA2 whole entry, looked up): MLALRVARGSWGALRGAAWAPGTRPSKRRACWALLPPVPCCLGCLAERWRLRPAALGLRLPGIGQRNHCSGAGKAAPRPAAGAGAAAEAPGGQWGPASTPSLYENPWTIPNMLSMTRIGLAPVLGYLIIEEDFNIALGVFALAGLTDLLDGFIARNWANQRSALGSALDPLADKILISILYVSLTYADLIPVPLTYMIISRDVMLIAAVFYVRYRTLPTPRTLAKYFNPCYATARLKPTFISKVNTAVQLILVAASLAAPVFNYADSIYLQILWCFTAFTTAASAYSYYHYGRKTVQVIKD
# Sequence of UniProt Q6UX07 (Q6UX07 whole entry, looked up): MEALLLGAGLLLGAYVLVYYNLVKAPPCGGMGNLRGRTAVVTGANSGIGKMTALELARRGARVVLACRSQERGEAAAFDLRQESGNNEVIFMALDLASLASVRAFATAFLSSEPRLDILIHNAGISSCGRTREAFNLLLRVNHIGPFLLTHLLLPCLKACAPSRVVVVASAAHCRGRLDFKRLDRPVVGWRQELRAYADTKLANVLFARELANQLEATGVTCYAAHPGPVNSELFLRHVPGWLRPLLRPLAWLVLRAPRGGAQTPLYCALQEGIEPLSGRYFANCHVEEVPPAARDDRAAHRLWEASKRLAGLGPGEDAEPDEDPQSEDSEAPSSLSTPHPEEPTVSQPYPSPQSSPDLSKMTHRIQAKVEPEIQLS
# Sequence of UniProt O95715 (O95715 whole entry, looked up): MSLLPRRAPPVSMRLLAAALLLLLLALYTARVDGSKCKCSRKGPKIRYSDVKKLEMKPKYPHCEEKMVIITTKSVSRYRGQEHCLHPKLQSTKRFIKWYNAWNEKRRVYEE
# Sequence of UniProt O14810 (O14810 whole entry, looked up): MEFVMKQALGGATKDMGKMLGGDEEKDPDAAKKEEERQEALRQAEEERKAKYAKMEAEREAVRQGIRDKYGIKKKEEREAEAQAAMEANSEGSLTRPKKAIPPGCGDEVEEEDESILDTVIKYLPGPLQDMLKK
Target,log2 fold change (erlotinib),log2 fold change [1],log2 fold change [2],log2 fold change [3],log2 fold change [4],log2 fold change [5],log2 fold change [6],log2 fold change [7],log2 fold change (IRAK-1-4 Inhibitor I),log2 fold change [8]
CORO7 (UniProt P57737),-0.001,0.01,0.291,-0.089,-0.023,-0.047,-0.07,0.064,0.091,–
DNAH5 (UniProt Q8TE73),-0.006,-0.008,0,-0.024,0.004,-0.056,–,–,-0.015,0.015
CWC22 (UniProt Q9HCG8),0.058,0.006,-0.046,-0.009,-0.025,-0.092,-0.014,-0.006,-0.017,-0.032
DLGAP5 (UniProt Q15398),-0.015,0.023,-0.006,-0.024,0.026,-0.021,-0.013,-0.013,-0.009,-0.02
CKAP5 (UniProt Q14008),0.018,0.003,0.005,-0.01,0.002,-0.055,-0.015,0.004,0.001,-0.009
COG4 (UniProt Q9H9E3),0.029,-0.015,-0.05,-0.015,0.008,-0.057,0.011,0.039,0.009,-0.018
DNAH10 (UniProt Q8IVF4),0.003,0.047,-0.059,-0.053,0.026,-0.043,0.012,0.036,0.054,-0.026
DOCK7 (UniProt Q96N67),0.078,0.009,-0.045,-0.041,0.014,-0.023,-0.003,0.016,0.024,-0.126
CXorf38 (UniProt Q8TB03),0.068,0.067,-0.003,0.01,0.013,0.012,-0.058,-0.031,0.026,0.042
DPY19L3 (UniProt Q6ZPD9),-0.131,0.007,-0.097,0.101,–,-0.2,0.005,0.008,–,0.211
CUX1 isoform 2 (UniProt Q13948),-0.029,-0.003,-0.229,0.034,-0.011,0.02,-0.015,-0.008,0.029,–
DNM2 (UniProt P50570),0.045,-0.009,0.049,0.013,0.003,-0.049,-0.022,-0.008,0,0.029
CNOT4 isoform 9 (UniProt O95628),0,0.005,0.015,-0.04,-0.105,0.015,0.003,-0.013,0.054,0
COG6 (UniProt Q9Y2V7),-0.059,0.153,-0.074,-0.07,0.015,0.024,0.008,0.077,0.006,-0.008
CLIC2 (UniProt O15247),0.036,0.022,-0.005,-0.03,-0.014,-0.014,0.019,0.015,0.006,-0.014
CYP51A1 (UniProt Q16850),-0.029,0.045,0.193,0.058,-0.041,0.118,-0.092,-0.023,0.043,-0.087
CLASP1 isoform 4 (UniProt Q7Z460),0.199,-0.041,0.04,-0.262,–,-0.029,–,–,–,–
CPLX1 (UniProt O14810),–,-0.059,–,0.062,0.012,0.114,0.012,-0.048,0.027,–
CSDE1 isoform 3 (UniProt O75534),–,–,–,–,0.027,–,–,–,-0.011,0.13
CNK3/IPCEF1 isoform 2 (UniProt G9CGD6),0.065,-0.008,0.038,-0.082,-0.051,0.053,0.014,-0.048,0.105,–
DNA2 (UniProt P51530),-0.019,0.071,-0.054,-0.163,-0.032,0.044,0.027,0.077,-0.033,–
DLGAP5 isoform 3 (UniProt Q15398),–,–,–,–,–,–,–,–,–,-0.009
DAPK1 isoform 3 (UniProt P53355),-0.015,-0.17,-0.306,-0.274,0.061,0.181,–,–,0.008,–
DNM2 isoform 4 (UniProt P50570),0.099,–,0.107,–,0.072,–,-0.11,-0.011,0.133,–
COL12A1 (UniProt Q99715),-0.016,-0.009,0.01,-0.008,–,-0.053,0.059,0.065,–,–
CINP isoform 3 (UniProt Q9BW66),–,0.016,–,0.015,0.081,-0.102,-0.015,-0.056,0.074,-0.015

Target,log2 fold change (erlotinib),log2 fold change [1],log2 fold change [2],log2 fold change [3],log2 fold change [4],log2 fold change [5],log2 fold change [6],log2 fold change [7],log2 fold change (IRAK-1-4 Inhibitor I),log2 fold change [8]
CYP4V2 (UniProt Q6ZWL3),-0.07,–,0.014,–,0.099,–,–,–,0.074,0.126
CLASP2 (UniProt O75122),–,-0.114,–,0.12,-0.044,-0.059,0,0.023,-0.017,-0.225
CNOT2 (UniProt F8VRS8),0.307,–,0.101,–,–,–,–,–,–,–
DONSON (UniProt Q9NYP3),0,–,0.051,–,0.06,–,–,–,-0.021,0.014
DCTN1 isoform 4 (UniProt Q14203),-0.021,-0.166,0.065,-0.109,0.098,0.126,-0.141,0,0.02,–
DDAH1 (UniProt O94760),0,-0.008,0.006,-0.027,-0.006,0.035,0.032,0.051,-0.016,–
CHMP4A (UniProt H0YIN6),–,–,–,–,-0.055,–,–,–,0.142,0.06
CSRP2 (UniProt Q16527),–,–,–,–,–,–,0.043,-0.003,–,-0.097
COL6A3 (UniProt P12111),-0.101,–,0.14,–,-0.108,–,–,–,-0.071,-0.232
COPS9 (UniProt Q8WXC6),-0.01,–,-0.362,–,0.081,–,–,–,-0.371,–
CSAD isoform 3 (UniProt Q9Y600),-0.02,–,0.064,–,0.044,–,–,–,-0.02,-0.115
CIC (UniProt I3L1Q4),–,–,–,–,–,–,–,–,–,-0.03
DESI2 (UniProt Q9BSY9),–,0.195,–,-0.043,–,0.119,0.002,0.067,–,–
CNNM2 (UniProt Q9H8M5),-0.109,-0.206,0.038,0.058,-0.106,-0.029,0.045,0.201,0.098,–
CSNK1D (UniProt P48730),–,-0.32,–,-0.06,0.124,0.415 (active),-0.031,0.013,-0.048,0.039
CSNK1A1 isoform 3 (UniProt P48729),–,–,–,–,-0.006,–,–,–,0.088,–
CLIP1 isoform 2 (UniProt P30622),-0.067,–,0.056,–,-0.055,–,0.023,0.023,0.026,-0.082
"CLIP1, A0A3B3ITA2",–,0.025,–,0.004,-0.039,-0.103,–,–,0.121,–
CXCL14 (UniProt O95715),–,0.119,–,-0.094,–,-0.268,-0.444,0.119,–,-0.09
CHEK2 (UniProt O96017),-0.042,-0.006,–,0.05,0.018,0.148,0.11,-0.035,-0.031,0.053
CYP2S1 isoform 2 (UniProt Q96SQ9),-0.026,-0.291,-0.018,-0.096,0.07,-0.123,-0.198,0.08,-0.044,–
DHRS13 (UniProt Q6UX07),0.227,–,-0.074,–,0.133,–,–,–,-0.162,-0.142
CRLS1 (UniProt Q9UJA2),0.074,–,-0.085,–,0.056,–,–,–,-0.021,0.087
DALRD3 (UniProt Q5D0E6),0.034,0.152,0.05,-0.413,–,0.021,0.031,-0.068,–,–
DDR1 isoform 5 (UniProt Q08345),–,–,–,–,0.04,–,-0.011,-0.016,0.097,0.044
